In PubChem BioAssay:
The source made the active and inactive calls.

Legend:
[1] = optical density shifts of acrAB sulA E. coli – strain DRC41, OD650, 48 h, E. coli filamentation inducer project, primary screen (AID 1152); conditions: higher = more signal, called active from +8 up or from −8 down;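 also: E. coli MC1000 strain DRC41 lacking acrAB efflux pump and sulA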
[2] = probe aLefty1 binding on compound microarray – biochemical, small-molecule microarray, 635/667 nm fluorescence, primary screen (AID 1153); conditions: higher = more signal;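 also: score merges spot fluorescence with signal-to-noise ratio from the scanned slide images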
[3] = plasmodial surface anion channel blockers, osmotic lysis – cell-based, P. falciparum Indochina, OD700, 1 h, primary screen (AID 1154); conditions: P. falciparum Indochina infected RBC osmotic lysis, higher = more signal, called active from +8 up or from −8 down
[4] = plasmodial surface anion channel blockers, osmotic lysis – cell-based, P. falciparum Indochina, OD700, 2 h, primary screen (AID 1155);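 also: lysis reports solute entry through the parasite surface anion channel PSAC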; conditions: P. falciparum Indochina infected erythrocytes, higher = more signal, called active from +8 up or from −8 down
[5] = changes in parasitized red cell lysis, either direction – P. falciparum Indochina, OD700, 3 h, PSAC antagonist project, primary screen (AID 1156); conditions: P. falciparum-infected erythrocytes, osmotic lysis, higher = more signal, called active from +8 up or from −8 down
[6] = plasmodial surface anion channel blockers, osmotic lysis – cell-based, P. falciparum Indochina, OD700, 18 h, primary screen (AID 1157); conditions: P. falciparum Indochina infected erythrocytes, osmotic lysis OD700, 18 h; higher = more signal, called active from +8 up or from −8 down
[7] = S6 kinase pathway phospho-S6 level changes – cell-based, A549, cytoblot, luminescence, serum-stimulated, primary screen (AID 1158); conditions: 5 h, higher = more signal;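 also: serum-stimulated A549 lung adenocarcinoma cells; signal is phosphorylated S6 detected by cytoblot immunostaining with HRP secondary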
[8] = target: NADPH oxidase 2 (Homo sapiens) (UniProt P04839); experiment: compounds shifting NOX2 Amplex Red fluorescence – cell-based, HEK293-NOX2, PMA-stimulated, NOX inhibitor project, primary screen (AID 1159); conditions: 45 min, higher = more signal, called active from +8 up or from −8 down; also: test concentration not given here
Sequence of NADPH oxidase 2 (Homo sapiens) (P04839 whole entry, looked up): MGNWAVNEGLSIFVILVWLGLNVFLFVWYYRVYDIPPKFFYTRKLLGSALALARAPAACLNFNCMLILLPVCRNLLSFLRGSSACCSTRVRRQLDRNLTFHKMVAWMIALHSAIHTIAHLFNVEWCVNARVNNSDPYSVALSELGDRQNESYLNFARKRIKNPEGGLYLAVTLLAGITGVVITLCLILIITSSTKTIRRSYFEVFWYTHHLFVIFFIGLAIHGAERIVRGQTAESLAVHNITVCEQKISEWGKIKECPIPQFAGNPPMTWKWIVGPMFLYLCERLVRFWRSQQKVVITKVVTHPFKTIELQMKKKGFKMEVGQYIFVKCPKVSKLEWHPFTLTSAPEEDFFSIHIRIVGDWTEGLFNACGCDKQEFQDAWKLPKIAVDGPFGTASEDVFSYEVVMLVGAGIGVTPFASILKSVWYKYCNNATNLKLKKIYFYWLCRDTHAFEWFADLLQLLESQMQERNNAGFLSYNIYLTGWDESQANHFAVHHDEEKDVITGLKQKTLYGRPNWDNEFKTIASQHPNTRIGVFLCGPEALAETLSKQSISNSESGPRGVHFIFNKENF

[9] = target: NADPH oxidase 4 (Homo sapiens) (UniProt Q9NPH5); experiment: compounds shifting NOX4 Amplex Red fluorescence – cell-based, HEK293-NOX4, tetracycline-induced, NOX inhibitor project, primary screen (AID 1160); conditions: HEK293-NOX4, Amplex Red H2O2 fluorescence, 45 min; higher = more signal, called active from +8 up or from −8 down
Sequence of NADPH oxidase 4 (Homo sapiens) (Q9NPH5 whole entry, looked up): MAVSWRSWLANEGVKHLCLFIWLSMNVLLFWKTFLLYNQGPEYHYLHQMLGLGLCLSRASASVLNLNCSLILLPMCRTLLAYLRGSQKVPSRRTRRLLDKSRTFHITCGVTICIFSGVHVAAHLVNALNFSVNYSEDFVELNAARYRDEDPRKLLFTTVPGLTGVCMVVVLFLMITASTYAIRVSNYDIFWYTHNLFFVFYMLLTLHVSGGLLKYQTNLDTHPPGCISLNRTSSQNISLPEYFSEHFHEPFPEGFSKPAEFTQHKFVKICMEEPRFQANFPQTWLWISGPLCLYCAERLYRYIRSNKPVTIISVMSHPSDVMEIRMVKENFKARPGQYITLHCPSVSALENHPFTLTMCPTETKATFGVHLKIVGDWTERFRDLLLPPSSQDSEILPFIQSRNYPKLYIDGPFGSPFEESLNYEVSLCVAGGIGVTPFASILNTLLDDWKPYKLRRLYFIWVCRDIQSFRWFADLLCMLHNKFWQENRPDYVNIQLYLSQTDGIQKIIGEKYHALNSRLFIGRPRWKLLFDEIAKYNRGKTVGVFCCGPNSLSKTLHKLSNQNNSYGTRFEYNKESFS

[10] = target: NADPH oxidase 5 (Homo sapiens) (UniProt Q96PH1); experiment: compounds shifting NOX5 Amplex Red fluorescence – cell-based, HEK293-NOX5, NOX inhibitor project, primary screen (AID 1161); conditions: HEK293-NOX5, ionomycin, 45 min, higher = more signal
Sequence of NADPH oxidase 5 (Homo sapiens) (Q96PH1 whole entry, looked up): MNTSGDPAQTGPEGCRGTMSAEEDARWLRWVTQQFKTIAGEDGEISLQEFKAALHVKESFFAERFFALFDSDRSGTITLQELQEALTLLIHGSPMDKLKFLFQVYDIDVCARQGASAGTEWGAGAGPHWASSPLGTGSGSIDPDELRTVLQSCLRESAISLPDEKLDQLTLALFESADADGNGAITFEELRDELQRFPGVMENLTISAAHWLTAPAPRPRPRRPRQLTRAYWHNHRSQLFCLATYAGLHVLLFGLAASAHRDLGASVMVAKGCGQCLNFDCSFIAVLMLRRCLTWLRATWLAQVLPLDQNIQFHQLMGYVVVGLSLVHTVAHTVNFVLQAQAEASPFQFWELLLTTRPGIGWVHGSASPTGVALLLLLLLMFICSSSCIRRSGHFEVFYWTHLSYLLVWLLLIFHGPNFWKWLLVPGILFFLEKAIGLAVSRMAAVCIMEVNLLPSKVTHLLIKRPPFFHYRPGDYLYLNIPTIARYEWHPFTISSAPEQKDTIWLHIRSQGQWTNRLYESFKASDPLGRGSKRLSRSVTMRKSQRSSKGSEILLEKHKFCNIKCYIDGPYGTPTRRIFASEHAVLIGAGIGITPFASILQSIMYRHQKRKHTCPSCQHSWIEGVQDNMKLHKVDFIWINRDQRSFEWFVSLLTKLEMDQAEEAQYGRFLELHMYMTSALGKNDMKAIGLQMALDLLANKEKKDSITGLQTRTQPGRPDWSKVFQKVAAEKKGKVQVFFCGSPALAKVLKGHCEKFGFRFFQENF

Row | Compound | z-score [1] | composite z-score [2] | z-score [3] | z-score [4] | z-score [5] | z-score [6] | z-score [7] | z-score [8] | z-score [9] | z-score [10]
1 | CCOC(=O)C[C@H]1[C@H](OC(=O)c2ccc(C(=O)c3ccccc3)cc2)[C@@H](NC(=O)c2ccc(-c3ccccc3)cc2)c2cc(OCCCO)ccc2N1C(=O)c1ccc2ccccc2n1 | 2.25 (inactive) | -0.118 | 5.21 (inactive) | 0.485 (inactive) | 0.464 (inactive) | 0.407 (inactive) | 0.756 | -1.46 (inactive) | 0.424 (inactive) | 0.216
2 | C[C@@H](c1ccccc1)N1C(=O)[C@H]2[C@H]3[C@H](O)[C@H](O)CC(=NOC[C@@H](O)COCc4ccco4)[C@@H]3CC[C@H]2C1=O | -0.224 (inactive) | -0.147 | 0.169 (inactive) | 0.32 (inactive) | -0.478 (inactive) | -0.138 (inactive) | 0.403 | 0.215 (inactive) | -1.51 (inactive) | -0.681
3 | C=CCNC(=O)[C@H]1[C@@H]2C(=O)O[C@@H](c3ccccc3)[C@@H](c3ccccc3)N2[C@@H](c2ccc(O)cc2)[C@]12C(=O)N(C(=O)OCCOC)c1ccc(C#CC3=CCCCC3)cc12 | -0.383 (inactive) | 1.81 | 1.65 (inactive) | 0.929 (inactive) | 0.0207 (inactive) | 0.506 (inactive) | -0.25 | 1.96 (inactive) | -0.149 (inactive) | 1.47
4 | C=C(/C(=C/C[C@H](OC(=O)c1ccncc1)c1ccc(OCCO)cc1)c1cnc2ccccc2c1)C(C)C | -0.592 (inactive) | 0.188 | 18.5 (active) | 3.04 (inactive) | 1.11 (inactive) | 0.724 (inactive) | -0.288 | -0.513 (inactive) | -0.346 (inactive) | -0.699
5 | COCCCNC(=O)[C@@]1(Sc2ccc(C)cc2)CC(=O)N(Cc2ccccc2)[C@@H]1c1ccc(CO)cc1I | 0.613 (inactive) | 0.337 | 4.55 (inactive) | 0.831 (inactive) | 0.533 (inactive) | 0.377 (inactive) | 0.505 | 1.26 (inactive) | -0.666 (inactive) | 1.26
6 | CCCC[C@@H]1C[C@H]1[C@@H](NS(=O)(=O)c1cccc2cccnc12)c1ccc(-c2ccccc2)cc1 | -1.29 (inactive) | 0.0217 | 1.58 (inactive) | 0.985 (inactive) | 0.336 (inactive) | 0.764 (inactive) | -0.464 | 0.0564 (inactive) | -1.29 (inactive) | 1.21
7 | CC(CCN1CCc2nc(-c3ccccc3)c(-c3ccccc3)cc2C1)=NO[C@@H](C)c1cn([C@H](CO)Cc2ccccc2)nn1 | -1.44 (inactive) | -0.103 | -0.278 (inactive) | -1.89 (inactive) | 0.0934 (inactive) | -2.16 (inactive) | 1.52 | -7.26 (inactive) | -1.51 (inactive) | -4.19
8 | O=C1[C@H]2[C@H]3[C@H](O)[C@H](O)CC(=NOCc4ccccc4)[C@@H]3CC[C@H]2C(=O)N1C1CCCCC1 | -0.501 (inactive) | 0.056 | 2.79 (inactive) | 0.322 (inactive) | 0.28 (inactive) | 0.352 (inactive) | -0.206 | 1.56 (inactive) | 0.568 (inactive) | -0.818
9 | O=C(NN=C1C[C@@H](O)[C@@H](O)[C@@H]2[C@@H]3C(=O)N(c4ccc(F)cc4F)C(=O)[C@@H]3CC[C@@H]12)OCc1ccccc1 | 0.113 (inactive) | 0.0536 | 3.79 (inactive) | 0.326 (inactive) | -0.479 (inactive) | 0.0094 (inactive) | -0.849 | 1.56 (inactive) | 0.882 (inactive) | 0.0449
10 | CC(C)(C)N1CC=CC23O[C@@H]4C=CCCOC(=O)C4[C@H]2C(=O)N(CCCCCO)[C@@H]3C1=O (stereo not given in full) | 0.499 (inactive) | 0.0919 | 1.03 (inactive) | 0.396 (inactive) | 1.98 (inactive) | 0.159 (inactive) | -0.186 | 1.26 (inactive) | 0.385 (inactive) | 1.75
11 | Cc1ccc(S[C@]2(C(=O)NCC(F)(F)F)CC(=O)N(Cc3ccccc3Cl)[C@@H]2c2ccc(CO)cc2I)cc1 | 0.973 (inactive) | 0.051 | 5.02 (inactive) | 0.898 (inactive) | 0.276 (inactive) | 0.524 (inactive) | -0.35 | 0.861 (inactive) | -1.67 (inactive) | 0.799
12 | CCCCc1nc2c(c3c1C[C@H](C)OC3)CN(CCC(C)C)CC2 | -0.192 (inactive) | -0.106 | 1.35 (inactive) | 0.977 (inactive) | 0.816 (inactive) | 0.589 (inactive) | 0.171 | 0.35 (inactive) | 0.315 (inactive) | 0.776
13 | CCCCCN1CC=CC23O[C@@H]4C=CCOC(=O)[C@@H]4[C@H]2C(=O)N(C(CO)C(C)C)[C@@H]3C1=O (stereo not given in full) | 0.374 (inactive) | -0.0479 | 0.901 (inactive) | 0.661 (inactive) | 0.445 (inactive) | 0.307 (inactive) | -0.0997 | 0.965 (inactive) | 0.694 (inactive) | 1.24
14 | CCN1C(=O)[C@H]2[C@H]3[C@H](O)[C@H](O)CC(=NOCc4ccccc4)[C@H]3CC[C@H]2C1=O | -0.255 (inactive) | -0.276 | 1.78 (inactive) | 0.012 (inactive) | -0.824 (inactive) | 0.0113 (inactive) | 0.9 | -0.145 (inactive) | 0.32 (inactive) | -0.385
15 | COCCCNC(=O)[C@]1(Cc2ccccc2)N=C(c2ccc(OCCCO)cc2)O[C@@H]1c1ccccc1 | -1.43 (inactive) | 0.301 | 26.9 (active) | 18.6 (active) | 0.972 (inactive) | 2.34 (inactive) | -0.612 | -1.04 (inactive) | 0.654 (inactive) | 1.1
16 | COc1ccc(O[C@H]2C=C[C@@H](c3ccccc3)O[C@@H]2COC(=O)CCC(C)=NOC[C@@H](C)[C@H](OCc2ccccc2)C(C)C)cc1 | -0.72 (inactive) | -0.278 | 0.857 (inactive) | 0.55 (inactive) | 0.607 (inactive) | 0.294 (inactive) | -0.656 | 0.796 (inactive) | 0.478 (inactive) | 0.329
17 | COC(=O)CC=C[C@@H](C)[C@H](OC)c1ccccc1Br | -0.119 (inactive) | -0.245 | 0.727 (inactive) | 0.716 (inactive) | 0.216 (inactive) | 0.367 (inactive) | -0.0689 | -0.524 (inactive) | 0.055 (inactive) | -0.297
18 | CCOC(=O)[C@H](CC(C)C)NC(=O)CCC1CC(OC(=O)NCc2cccc3ccccc23)CC2(CCCC(COC(=O)NCCN3CCOCC3)O2)O1 (stereo not given in full) | -2.17 (inactive) | -0.275 | -0.839 (inactive) | -0.655 (inactive) | -2.08 (inactive) | -0.709 (inactive) | 0.0369 | 0.428 (inactive) | 0.647 (inactive) | -0.0177
19 | CC(C)CN1CCc2nc(-c3ccccc3)c3c(c2CC1)CO[C@@H](C)C3 | 0.0991 (inactive) | 0.0981 | 0.82 (inactive) | 0.576 (inactive) | 0.923 (inactive) | -0.142 (inactive) | -0.528 | 1.47 (inactive) | -0.0482 (inactive) | -0.334
20 | C[C@H](c1ccccc1)N1C(=O)[C@H]2[C@H]3[C@H](O)[C@H](O)CC(=O)[C@@H]3CC[C@H]2C1=O | -0.228 (inactive) | 0.173 | 0.12 (inactive) | 0.321 (inactive) | 0.151 (inactive) | -0.12 (inactive) | -0.448 | 0.292 (inactive) | -0.112 (inactive) | -0.092
21 | COc1cccc([C@@H]2Oc3ccc(Br)cc3C(=O)[C@H]2O)c1 | 0.91 (inactive) | -0.0464 | 20 (active) | 3.35 (inactive) | -0.0836 (inactive) | 0.592 (inactive) | -0.256 | 0.658 (inactive) | -1.89 (inactive) | -0.879
22 | CC(C)N1CC=CC23O[C@@H]4C=CCCOC(=O)C4[C@H]2C(=O)N(CCCCCCO)[C@@H]3C1=O (stereo not given in full) | 0.383 (inactive) | -0.007 | 0.156 (inactive) | 0.405 (inactive) | 0.799 (inactive) | 0.647 (inactive) | 0.342 | 0.584 (inactive) | -0.185 (inactive) | 1.52
23 | CC(=O)OC[C@H]1O[C@H](CCON=C[C@@H](C)[C@H](OCc2ccccc2)C(C)C)C=C[C@@H]1OC(C)=O | -2.02 (inactive) | -0.313 | 1.25 (inactive) | 0.412 (inactive) | 1.01 (inactive) | 0.367 (inactive) | -0.297 | -0.953 (inactive) | -0.218 (inactive) | -2.17
24 | C[N+](C)(C)CCCCCCNC(=O)[C@@H]1C[C@@H]2C(=O)N3CCC[C@H]3C(=O)N2[C@@H]1c1cccc(OCCO)c1 | 0.733 (inactive) | 0.388 | 5.3 (inactive) | 0.679 (inactive) | 1.45 (inactive) | 0.277 (inactive) | 0.0239 | 0.15 (inactive) | 0.982 (inactive) | 1.49
25 | CO[C@H]1COC(=O)[C@@H]2CCCN2C(=O)[C@@H](C)COC(=O)CC=C[C@@H]1C | 0.737 (inactive) | -0.198 | 0.464 (inactive) | 0.279 (inactive) | 0.61 (inactive) | 0.27 (inactive) | -0.552 | -0.281 (inactive) | 0.0546 (inactive) | -0.48
26 | CC(=O)C[C@H](O)[C@@H](NC(=O)OC(C)(C)C)C(C)C | -0.593 (inactive) | -0.196 | 0.427 (inactive) | -0.649 (inactive) | 1.48 (inactive) | -1.64 (inactive) | 1.63 | 0.2 (inactive) | -0.658 (inactive) | -1.63
27 | CC(CCC(=O)OC[C@H]1O[C@H](C#Cc2ccccc2)C=C[C@@H]1Oc1ccc(C)cc1)=NOC[C@@H](O)COCc1ccco1 | 0.654 (inactive) | -0.839 | 17.7 (active) | 1.77 (inactive) | 0.811 (inactive) | 1.18 (inactive) | 0.63 | -0.0388 (inactive) | 0.811 (inactive) | -0.37
